Legend:
Assay in all cases: PBM binding z-score (relative to random genomic background probes); higher = stronger binding; sequences stand for … in GC…GCGATTGACAGCGTAGAATGAAGG
[1] = test system: RARb homodimer (NR concentration 270 nM)
Outline: (§1)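 Ligand-free nuclear receptor dimers were applied to custom Agilent 4×180K protein-binding microarrays whose double-stranded probes carried direct-repeat seeds, single-nucleotide variants, half-site ablations and random human genomic background sequences in 34-nt variable regions. Incubation lasted 1 h. Binding z-scores were computed against the random background probes from regression-normalized fluorescence.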

[2] = test system: RARg:RXRa (NR concentration 270 nM, RXRa partner concentration 90 nM)
Outline: as §1

[3] = test system: RARg homodimer (NR concentration 270 nM)
Outline: as §1

[4] = test system: RXRa DBDmut IVT, anti-RXR (DBD mutation: RXRa K156A/R161A, NR concentration 90 nM)
Outline: as §1

[5] = test system: RXRa homodimer (NR concentration 180 nM)
Outline: as §1

[6] = test system: THRa:RXRa (NR concentration 90 nM, RXRa partner concentration 90 nM)
Outline: as §1

[7] = test system: THRa homodimer (NR concentration 90 nM)
Outline: as §1

[8] = test system: VDR homodimer (NR concentration 270 nM)
Outline: as §1

Sequence	PBM binding z-score [1]	PBM binding z-score [2]	PBM binding z-score [3]	PBM binding z-score [4]	PBM binding z-score [5]	PBM binding z-score [6]	PBM binding z-score [7]	PBM binding z-score [8]
ATATGTAGGTTACATACGGGTCATTCAGGCTATG	2.71	4.44	2.41	0.906	3.48	2.73	0.593	2.29
AGAATGAGGTTATACGTAAATCAGGGAAGAAAGT	0.771	1.56	1.08	1.72	2.06	2.17	0.605	0.824
CGTCGAAGGTCATAGGAGGTCAGTGAAGACAGAT	5.29	6.92	7.53	3	6.64	5.27	1.39	3.45
AGAATGAGGTTACCAAAGATCAGGCAAACGCTTG	0.854	1.97	1.63	1.16	2.65	2.84	0.538	-0.192
ACAGACAGGTGATGAAGGTAATTCAGGCTATCAT	-0.0158	0.139	0.241	-0.19	0.13	0.514	0.165	-0.369
TGACCAAGGTGAAGGTCGTTGATCCCTCTGTAGA	1.87	1.64	1.25	-0.322	1.84	2.37	0.58	0.744
TCAGACAGGTGAGGGTAACTCAGGTACGCAGTCG	0.992	0.551	0.485	0.971	0.746	2.35	0.442	0.115
CCGACTGGGGCAAGGTTACAATAACGCACAGCCA	1.47	1.1	1.24	-0.315	1.27	1.09	-0.205	0.439
CGAACTAGGTCACAGAGGTCAAAGTCCGTGCGTA	5.38	7.57	7.52	3.54	8.15	4.58	2.83	6.98
CGTACTAGGTCATTGACAGGACAGTGAATAGTAA	2.49	4.45	4.13	2.38	2.6	2.9	0.971	1.45
CATACTAGGTCACGAAAGGTCAAAGTCGAATGAC	5.99	7.94	8.68	2.83	8.69	5.16	2.91	4.71
CCAACTGGGCCAAGGTCATTGATCAGTCAAAGCA	3.25	3.49	2.52	1.67	3.17	3.45	2.23	2.57
CGTCCAAGGTCTAAGGTCAGTGAAGAGATGACGG	3.66	3.47	4.02	1.14	3.1	3.65	3.24	1.1
TCTTGTAGTTCAATAGAGGTTAAGAAAGTGCGCT	2.27	2	2	2.27	2.15	3.61	0.104	1.59
AATACAGGGTCACCAGGCCAGAGTAGGTACGAAT	3.63	6.17	6.17	2.62	7.47	3.85	1.88	2.7
CTTACTGGGCCAAGGTCATTGATCAGTCAAAGCA	3.49	4	3.2	2.11	3.65	3.43	2.31	3.76
ATCGAAAGGTCGTGAGGTGAGTATCCAGAAAGGC	2.99	4.59	3.92	1.15	5.24	3.28	1.55	0.852
CAAACTAGGTCACCGGAAGGTCAAAGCCCGCATG	5.35	8.33	7.37	1.48	6.03	4.42	2.96	3.25
TCTGCTAGGTCAGTTGGTCAGATAACGAGCTGCC	2.62	2.67	3.55	0.564	1.03	1.38	0.154	-0.455
AGTCAAAGTTCATCTAGGTAACGGAAGATATGCT	4.04	5.6	6.13	4.58	4.85	3.33	0.388	5.59
CGTCCAGGGTCAGCAGGTCAGTGAAAGCGACGTG	4.51	6.01	5.75	1.59	5.4	3.61	1.32	1.25
AGAATGAGGTTAAGATCAGGGGAACAGAATACAT	1.37	2.14	1.59	1.58	2.52	2.8	1.34	0.727
TCTTGTAGATCAACAGGAGGTTAAGTAAGATCGA	0.766	1.15	0.284	0.388	1.02	1.78	-0.391	-0.26
AGTCAAAGTTCAGGAAGAGGTAACGTAAAGCACG	3.02	5.33	4.81	2.79	2.93	2.91	0.341	1.81
CCTTACGGGTCACTGACAGGTAATAGCATTTGGA	2.83	5.08	4.26	1.55	4.7	2.64	0.085	0.456
AGAATGAGGTTATTAAGATTAGGGAATTGCGGTC	0.809	1.27	0.836	2	1.72	2.05	0.933	1.29
CGAACTAGGTCAAGGACTGTGAATCTCCGCACGC	2.85	3.76	4.41	1.33	2.35	2.52	1.03	0.0818
CGAACTAGGTCAAAGACAGTGAATCTCCGCACGC	2.53	3.63	3.88	1.57	2.67	2.39	0.814	0.508
